# Data taken from ChEMBL document CHEMBL1201862, “PubChem BioAssay data set” (2004).
# Hit rate of the full screen: of about 58,000 sequences, about 4,000 (6.9%) were called active. No stated cut-off is given here; in the data, active = GI50 up to about 1.1 µM and inactive = higher. These entries were drawn from the full list. Measured potencies and affinities stand elsewhere.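 48-hour exposure; five concentrations; linearly interpolated endpoints. At the GI50, growth is halved.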
# Tested on: KM12
# Test: NCI tumour cell line growth inhibition, 48 h
row,Substance,GI50
1,"[Bis(aminomethyl)pentamethylenesilane]dichloropaltinum(II), CHEMBL2146202",5.56 µM
2,"[Bis(aminomethyl)tetramethylenesilane]dichloropaltinum(II), CHEMBL2146205",78 µM
3,"mu-(1,7-nanodiamine-N,N')bis-(cis-aminedichloroplatimum (II)), CHEMBL2146215",97.1 µM
4,"[Bis(aminomethyl)pentamethylenesilane]tetrachloropaltinum(IV), CHEMBL2146204",4.12 µM
5,"[Bis(aminomethyl)ethylmethylsilane]tetrachloroplatinum(IV), CHEMBL2146192",3.89 µM
6,"[Bis(aminomethyl)diethylsilane]tetrachloroplatinum(IV), CHEMBL2146203",8.85 µM
7,"[Bis(aminomethyl)dimethylsilane]dichloroplatinum (II), CHEMBL2146201",> 100 µM
8,"CISPLATIN, CHEMBL11359",10 µM
9,"[Bis(aminomethyl)dimethylsilane]tetrachloroplatinum(IV), CHEMBL2146190",18.1 µM
10,"[Bis(aminomethyl)tetramethylenesilane]tetrachloropaltinum(IV), CHEMBL2146189",14.8 µM
11,"cis-Bis[[(trimethylsilyl)methyl]amino]tetrachloroplatinum(IV), CHEMBL2146191",9.66 µM
